Measurements reported in PubChem BioAssay AID1259343 (VanderVen Lab, College of Veterinary Medicine, Cornell …, 2017).
About 2,900 (47%) of roughly 6,200 compounds were called active. So high a share suggests a set chosen from earlier hits. This is one part of the list. A number with no mark means an inactive call. Rule as the data show it: active = inhibition above about 50%; inactive = the rest.

Test: Mycobacterium tuberculosis growth inhibition, primary screen (AID 1259343)
Conditions: inhibition: at 10 µM, stronger effect = higher value; outcome: 10 uM

| Structure (SMILES) | inhibition |
| --- | --- |
| CCN1C(=Cc2ccc3cc(C)ccc3[n+]2CC)Sc2ccccc21 | 56.1% (active) |
| Nc1ccc(Oc2cc(N)cc(Oc3ccccc3)c2)cc1 | -36.6% |
| COc1ccc(CN2CCN(c3ccc(Oc4ccccc4)cc3)C(=O)C2C)cc1 (stereo not drawn) | 28.7% |
| C=C(NC(=O)C(=C)NC(=O)c1csc(C2=NC3c4csc(n4)C4NC(=O)c5csc(n5)C(C(C)(O)C(C)O)NC(=O)C5CSC(=N5)C(=CC)NC(=O)C(C(C)O)NC(=O)c5csc(n5)C3(CC2)NC(=O)C(C)NC(=O)C(=C)NC(=O)C(C)NC(=O)C(C(C)CC)NC2C=Cc3c(C(C)O)cc(nc3C2O)C(=O)OC4C)n1)C(N)=O (stereo not drawn) | 95.4% (active) |
| Fc1cccc(CSc2ncnc3c2nnn3Cc2ccccc2F)c1 | 29.2% |
| O=C(Cc1ccsc1)NCC12CC3CC(CC(C3)C1)C2 | 75.4% (active) |
| O=C(O)c1ccccc1CSc1ccc(N2CCCCC2)cc1 | 34.9% |
| Cc1ccc(C(=O)OCc2cc(C)on2)c(O)c1 | -29.5% |
| CC1(C)C(C(Cl)Cl)C2(Cl)C(Cl)C(Cl)C1(Cl)C2(Cl)Cl (stereo not drawn) | 76.2% (active) |
| CCCCN(CC)C(=O)c1cc2c(=O)n3cccc(C)c3nc2s1 | 35.8% |
| O=C(Nc1ccc(Oc2ccccc2)cc1)C1=COCCO1 | 49.4% |
| Cc1cc(C(=O)N2CC=C(c3ccc(O)cc3)CC2)c(C)o1 | 15.5% |
| COc1cccc(-c2ccccc2NC(=O)C2CCN(Cc3ccc(OC)c(C)c3)CC2)c1 | 92% (active) |
| CN(CCCCCCCCCCN(C)C(=O)Oc1cccc([N+](C)(C)C)c1)C(=O)Oc1cccc([N+](C)(C)C)c1 | 49.3% |
| Cc1cccc(-c2ccc(NC(=O)C3CCN(C(=O)CCc4cnn(C)c4)CC3)cc2)c1 | 87.8% (active) |
| COCCCNc1ccc2c(-c3ccccc3F)noc2n1 | 76.1% (active) |
| CCN(CC)C(=S)S | 92.6% (active) |
| CCOC(=O)c1c(N)sc(C(N)=O)c1C | 84.7% (active) |
| CC(C)(C)c1ccc(CC2CCN(C(=O)CCCl)CC2)cc1 | 82% (active) |
| O=C(CCc1cccs1)N1CCOC(CCCc2ccccc2)C1 (stereo not drawn) | 34.9% |
| CSC1(CNc2ccc(Br)cn2)CCOCC1 | 57.5% (active) |
| S=c1[nH]nc(COc2ccccc2Cl)o1 | -28.9% |
| O=C1C(=Cc2cccs2)CCCC1=Cc1cccs1 | 91.6% (active) |
| COc1ccc(Cc2nc(-c3ccc(Br)cc3)no2)cc1 | -10.8% |
| Cc1cccc2c3c(ccc12)C1=C(C(=O)C3=O)C(C)CO1 (stereo not drawn) | 82.3% (active) |
| Oc1ccc2ccccc2c1C=NNC1=NCCC1 | 27.5% |

| Structure (SMILES) | inhibition |
| --- | --- |
| CC(=O)Nc1cccc2c1NCCC2 | -0.59% |
| CCc1sc(-c2nnc(CSc3nnc(-c4ccco4)o3)o2)cc1C | -15.2% |
| CCOC(=O)c1ccc(N=Cc2c(O)[nH]c(=O)[nH]c2=O)cc1 | 73.1% (active) |
| O=c1c(-c2ccccc2)c1-c1ccccc1 | 86.5% (active) |
| Cc1cc(=O)[nH]c(-n2nc(C)cc2NC(=O)c2cccc([N+](=O)[O-])c2)n1 | 100% (active) |
| Clc1ccc2nc(Cl)c3nnnn3c2c1 | 102% (active) |
| Clc1ccc(-c2noc(CSc3nncs3)n2)cc1 | -30.4% |
| CC1(C(=O)NCc2cccc3ccccc23)CCN1CCCc1ccccc1 (stereo not drawn) | 32.3% |
| Cc1ncc(CNC(=O)N2CCC(C(C)C)CC2)s1 | -9.36% |
| CN(C(=O)c1cc(Cl)sc1Cl)c1ccc(-c2onc3c2CCc2ccccc2-3)cc1 | 35.5% |
| O=C(Cn1nnc(-c2cccs2)n1)c1ccc(Cl)s1 | 77.8% (active) |
| O=C(c1cc(COc2ccc(-n3cncn3)cc2)on1)N1CCC(c2ccncc2)CC1 | 35.6% |
| O=C1c2cccc3cccc(c23)N1S(=O)(=O)c1ccc(Cl)cc1 | -5.06% |
| COc1cccc(-c2ccccc2NC(=O)C2CCN(Cc3cccc4cccnc34)CC2)c1 | inactive |
| CC(C)Oc1ccc(NC(=O)C2CCOCC2)cc1Cl | 95.4% (active) |
| CCCc1nnc(-c2cc3ccccc3[nH]2)o1 | 38.4% |
| c1ccc(-c2ccc(C(c3ccccc3)n3ccnc3)cc2)cc1 (stereo not drawn) | 79.7% (active) |
| O=C(CCl)Nc1cc2c(cc1Br)OCCO2 | 94.1% (active) |
| COC(=O)Cc1ccc(NC(=O)c2cnccn2)cc1 | 87.5% (active) |
| CN[C@H]1C[C@@H](N)[C@H](O)[C@@H](O[C@@H]2O[C@H](CO)[C@@H]3OC4(O[C@@H]3[C@@H]2O)O[C@H](C(N)CO)[C@H](O)[C@H](O)[C@H]4O)[C@@H]1O (stereo partly drawn) | 41.3% |
| O=C(C=Cc1ccco1)Nc1sc2c(c1C(=O)O)CCCC2 | 8.18% |
| O=C(Cc1noc(C2CC2c2ccc(Cl)cc2)n1)NC1CCCC1 (stereo not drawn) | 91.9% (active) |
| CCNc1nc(=S)[nH]c2ccccc12 | -44.3% |
| O=S(=O)(NCc1ccc(N2CCCC2)cc1)c1cccc(Br)c1 | 28.5% |
| Fc1ccc(Nc2ccc3ccccc3n2)cc1Cl | 22.7% |
| O=C(CC(Nc1ccc2ccccc2c1)c1ccncc1)c1ccccc1 (stereo not drawn) | 88.8% (active) |

| Structure (SMILES) | inhibition |
| --- | --- |
| Fc1ccc(NN=Cc2ccc3c(c2)OCO3)c(F)c1 | 81.8% (active) |
| Cc1c(Br)c(Nc2ccc(Cl)cc2)nn1C | -14.8% |
| Cc1cc(=O)[nH]c(-n2nc(C3CC3)cc2NC(=O)c2cc3ccccc3o2)n1 | -20.2% |
| COC(=O)c1sccc1NC(=O)C=Cc1cccs1 | 81.4% (active) |
| COc1cc2c(=O)[nH]c(-c3ccccn3)nc2cc1OC(F)F | 43.2% |
| CN(C)S(=O)(=O)Oc1ccc(C(=O)c2ccccc2)cc1 | 51.1% (active) |
| O=S(=O)(Nc1ccc(Cl)cc1F)c1ccc(Cl)s1 | -6.72% |
| COc1ccc(F)c(CN2CCCC(CO)(Cc3cccc(Cl)c3)C2)c1 (stereo not drawn) | 31% |
| Cc1[nH]c2ccccc2c1N=Nc1cccc2ccccc12 | -9.25% |
| O=C(NCCc1ccccc1)c1c(O)nc2sccn2c1=O | 1.99% |
| CNC(=O)c1cccc(N2CCC(c3ccccc3OC)C2)n1 (stereo not drawn) | 20.6% |
| N#CCOc1ccc(CNc2ncc(Br)cn2)cc1 | 33.8% |
| Cc1cccc(C)c1OCC(O)Cn1cnc2ccc(Br)cc2c1=O (stereo not drawn) | 33.4% |
| Cc1cc(=O)n2[nH]c(C(F)(F)F)c(-c3ccc(Cl)cc3)c2n1 | 61.6% (active) |
| Cc1ccc(S(=O)(=O)N2CCC(NC(=O)C(C)Oc3ccc(Cl)cc3Cl)CC2)cc1 (stereo not drawn) | 10.4% |
| Cc1cc(NC(=O)c2cc(Cl)ccc2Cl)n(-c2nc3c(c(=O)[nH]2)CCC3)n1 | 37.1% |
| O=C(CCl)N1N=C(c2cccs2)CC1c1ccco1 (stereo not drawn) | 101% (active) |
| COc1cccc(-c2ccc(CNC(=O)c3n[nH]c(=O)[nH]3)cc2)c1 | 76.1% (active) |
| Cc1nn(-c2ccccc2)c(Cl)c1C(=O)Nc1ccccc1I | 28.9% |
| Fc1ccccc1-c1nnc(SCc2ccccc2Br)o1 | 1.69% |
| Cc1nn(C(=O)C(C)N2C(=O)c3ccccc3C2=O)c(C)c1Br (stereo not drawn) | 14.3% |
| CC1CC(C)(C)CC2(C1)NC(=O)N(c1ccccc1)N2 (stereo not drawn) | 86.8% (active) |
| N#Cc1ccc(/C=C/C(=O)N2CCN(Cc3ccc(Br)s3)CC2)cc1 | 28.6% |
| O=C(COCc1ccccc1)N(Cc1ccccc1)Cc1nc2cc(Cl)ccc2o1 | -20.6% |
| O=C(Nc1sc2c(c1C(=O)O)CCCC2)c1cccnc1 | 70.5% (active) |
| COc1ccc(F)cc1Oc1ccc2c(C3CC3)noc2n1 | 30% |

| Structure (SMILES) | inhibition |
| --- | --- |
| C#CCCCCCCCCCCCC(O)CC(O)COC(C)=O (stereo not drawn) | 93.3% (active) |
| CC1=CC(=NN=c2sc3ccccc3n2C)CC(C)(C)C1 | 95% (active) |
| C=CCn1cnnc1SCC(=O)Nc1ccc(Br)c(C)c1 | 101% (active) |
| CC(C)c1cc(C(=O)NCc2nc(Cc3cccs3)no2)n(C)n1 | 13.7% |
| O=c1[nH]cnc2c1nnn2-c1ccc(OC(F)(F)F)cc1 | 49.2% |
| CN(Cc1ccco1)C(=O)c1cnc(-c2ccc3c(c2)OCO3)nc1Nc1ccccc1 | 47.5% |
| N#CC1CCN(C(=O)Nc2ccc(OCC3CCCCC3)cc2)CC1 | 40% |
| O=C(NNC(=O)c1cc2cc(Cl)ccc2o1)c1cnccn1 | 101% (active) |
| Cc1cccc(C(=O)Nc2cc(-c3cccs3)nn2-c2nc(C)cc(=O)[nH]2)c1 | 0.07% |
| C=CCSc1nnc(Nc2ccc(Oc3ccccc3)cc2)s1 | inactive |
| C=CCNC(=O)Cn1c(-n2nc(C)cc2C)nc2c(c1=O)CCCC2 | 98% (active) |
| CC(=NNC(=S)NC(C)C)c1ccc(C(C)(C)C)cc1 | 5.89% |
| O=S(Cc1cccc(C(F)(F)F)c1)Cc1ccc(Cl)cc1Cl (stereo not drawn) | 42.1% |
| CCOc1ccc(NC(=O)c2cn(-c3cc(N4CCOCC4)ncn3)cn2)cc1 | 74.7% (active) |
| S=c1nc(NC2CC2)c2ccccc2[nH]1 | 85.5% (active) |
| OC(c1cc(C(F)(F)F)nc2c(C(F)(F)F)cccc12)C1CCCCN1 (stereo not drawn) | 78.8% (active) |
| COc1ccc2c(=O)c3c(=O)n(-c4ccccc4)c(C4CCCCC4)nc3oc2c1 | -17.1% |
| COc1ccc2c(c1)OCC(Cc1ccc(OC)c(OC(C)=O)c1)C2=O (stereo not drawn) | 96.6% (active) |
| CCC(C)Nc1nc(-c2ccc(Cl)cc2)cs1 (stereo not drawn) | -10.8% |
| Cc1nnc(NC(=O)c2ccc(S(=O)(=O)Nc3cccc(C(F)(F)F)c3)o2)s1 | 66.4% (active) |
| O=C1CC(=O)CC2(CCCC2)C1 | 22.1% |
| CC(NC(=O)C1Cc2ccccc2O1)c1ccc(Cl)s1 (stereo not drawn) | 4.06% |
| Oc1c(C(c2ccc(Cl)cc2)N2CCCC2)ccc2cccnc12 (stereo not drawn) | 92% (active) |
| CC(=O)c1cccc(CN2CCC(C(=O)Nc3cccc(-c4cccc(F)c4)c3)CC2)c1 | 69% (active) |
| O=[N+]([O-])c1cnc(Nc2ccccc2O)c([N+](=O)[O-])c1 | 26.1% |
